Test results taken from PubChem BioAssay (Tox21).
Several values for one entry are separate records, joined by “and”; a condition that tells them apart may be missing. Identical values can stand only once. Results filed as inconclusive are left out. Some compounds were tested as several samples or in several runs, with calls that do not always agree. Activity calls are given as the source filed them. Unless noted, calls come from the whole dose curve.

What was measured:
[1] = Nuclear factor erythroid 2-related factor 2/antioxidant responsive element (Nrf2/ARE) small molecule agonists: qHTS cell viability counter screen in human keratinocytes (AID 1919968; active = well fitted curve in the direction sought with a large enough effect in the repeat runs; an effect the other way counts as inactive or inconclusive; note: nearly all actives have a fitted effect of over 55% in size; note: potency is the fitted concentration of half-maximal effect); conditions: KeratinoSens HaCaT ARE cells viability, CellTiter-Fluor, 24 h; series mostly up to 92.4 µM
Method in brief: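 After a 5 h attachment period, ARE-reporter keratinocytes were dosed with compounds in DMSO and then cultured 23 h at 37 C. Cell viability came from CellTiter-Fluor signal read after a further 1 h.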

[2] = Nuclear factor erythroid 2-related factor 2/antioxidant responsive element (Nrf2/ARE) small molecule agonists: luciferase reporter gene qHTS assay in human keratinocytes (AID 1919969); conditions: KeratinoSens HaCaT ARE-luciferase, luminescence, 24 h; series mostly up to 92.4 µM; note: nearly all actives have a fitted effect of over 35% in size; note: potency is the fitted concentration of half-maximal effect
[3] = target: Gonadotropin-releasing hormone receptor (Homo sapiens) (UniProt P30968); assay: Human gonadotropin-releasing hormone receptor (GnRHR) small molecule agonists, calcium flux assay in GnRHR-HEK293 cells (AID 1920063); conditions: calcium flux fluorescence, agonist mode; series mostly up to 57.6 µM; note: nearly all actives have a fitted effect of over 35% in size
Method in brief: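 We seeded human GnRHR-expressing HEK293 cells for 18 hours, loaded them with calcium dye for an hour at 37 C, added test compounds, and recorded fluorescence intensity kinetically for three minutes.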

[4] = target: KiSS-1 receptor (Homo sapiens) (UniProt Q969F8); assay: Human kisspeptin (KISS1R) small molecule agonists, calcium flux assay in KISS1R-HEK293 cells (AID 1920064; active = well fitted curve in the direction sought with a large enough effect in the repeat runs; an effect the other way counts as inactive or inconclusive); conditions: KISS1R-HEK293, calcium flux fluorescence, agonist; series mostly up to 76.8 µM
Method in brief: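 Kinetic calcium assay, 1 s sampling over 3 min at Ex/Em 480/540, in HEK293 cells engineered with human KISS1R; compounds delivered in DMSO after 1 h dye loading.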

[5] = G protein-coupled receptor (GPCR) small molecule agonists, calcium flux assay: HEK293 wild type cell line counter screen (AID 1920065); conditions: HEK293 WT calcium flux, fluorescence, agonist mode; series mostly up to 57.6 µM
Method in brief: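 Calcium-sensitive dye, loaded 1 h at 37 C into cells cultured 18 h, reports compound-evoked calcium release as fluorescence (Ex/Em 480/540), measured over 3 min. Agonist mode; 15-point titrations, triplicate.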

[6] = p53 small molecule agonists, cell-based qHTS assay with human liver microsomes (AID 1963577); conditions: HCT-116 p53RE-bla with human liver microsomes, ratio, 16 h; series mostly up to 66 µM;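 note: p53 response element beta-lactamase reporter cells with liver microsomes plus NADPH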
Method in brief: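 16 h, 37 C exposure of p53RE-bla cells to compounds with human liver microsomes and NADPH (0.5 mg/mL final each); detection via LiveBLAzer mixture, 2 h dark at room temperature.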

[7] = p53 small molecule agonists, cell-based qHTS assay with rat liver microsomes (AID 1963578); conditions: HCT-116 p53RE-bla, beta-lactamase ratio, 16 h; series mostly up to 66 µM
Method in brief: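 With rat liver microsomes and NADPH present (0.5 mg/mL final each), p53RE-bla cells are treated with compound for 16 h at 37 C. LiveBLAzer detection mixture is then applied for 2 h at room temperature in the dark.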

[8] = p53 small molecule agonists, cell-based qHTS assay with human liver microsomes: qHTS cell viability counter screen (AID 1963579); conditions: p53RE-bla HCT-116 viability, ATP luminescence, 16 h, HLM; series mostly up to 66 µM; note: nearly all actives have a fitted effect of over 45% in size
Method in brief: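 In this multiplexed counter screen, the reporter plates were subsequently treated with CellTiter-Glo so that cell viability, reflected by luminescence, could be recorded for p53RE-bla cells dosed 16 h with compounds under microsomal activation (HLM and NADPH).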

[9] = p53 small molecule agonists, cell-based qHTS assay with rat liver microsomes: qHTS cell viability counter screen (AID 1963580); conditions: p53RE-bla HCT-116 + rat microsomes, ATP viability, 16 h; series mostly up to 66 µM; note: nearly all actives have a fitted effect of over 45% in size
Method in brief: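 Viability is assessed in parallel with the p53 reporter read: HCT-116 p53RE-bla cells receive compounds plus rat microsomes and NADPH (0.5 mg/mL final apiece), incubate 16 h at 37 C, and then CellTiter-Glo luminescence is recorded.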

[10] = p53 small molecule agonists, cell-based qHTS assay: qHTS cell viability counter screen (AID 1963581); conditions: p53RE-bla HCT-116 viability, ATP luminescence, 16 h; series mostly up to 66 µM; note: nearly all actives have a fitted effect of over 45% in size
Method in brief: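 Following 5 h attachment, HCT-116 p53RE-bla cells took up compound for 16 h at 37 C; the reporter was read with B/G FRET substrate (2 h RT), and viability then via CellTiter-Glo ATP luminescence.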

[11] = target: 5-hydroxytryptamine receptor 2A (Homo sapiens) (UniProt P28223); assay: 5-hydroxytryptamine receptor 2A (HTR2A) small molecule antagonists, cell-based qHTS assay (AID 1963586); conditions: HTR2A-CHO cells, DOI-induced calcium flux, fluorescence; series mostly up to 61.5 µM; note: nearly all actives have a fitted effect of over 45% in size; note: potency is the fitted concentration of half-maximal effect
Method in brief: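 Antagonist-mode intracellular calcium assay: DOI (4 nM) added after 5 min compound pre-incubation at room temperature to dye-loaded HTR2A-CHO cells. Fluorescence followed for 3 min, sampled every second.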

[12] = target: 5-hydroxytryptamine receptor 2A (Homo sapiens) (UniProt P28223); assay: 5-hydroxytryptamine receptor 2A (HTR2A) small molecule agonists, cell-based qHTS assay (AID 1963587); conditions: HTR2A-CHO cells, calcium flux fluorescence, agonist mode; series mostly up to 76.8 µM; note: nearly all actives have a fitted effect of over 30% in size
Method in brief: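 CHO cells stably expressing human HTR2A, plated 18 h, loaded with calcium dye 1 h at 37 C. Agonist mode: compounds added and intracellular calcium fluorescence recorded kinetically for 2 min at 1 sec intervals.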

[13] = target: Muscarinic acetylcholine receptor M1 (Homo sapiens) (UniProt P11229); assay: Cholinergic receptor muscarinic 1 (CHRM1) small molecule antagonists, cell-based qHTS assay (AID 1963588); conditions: CHRM1-CHO antagonist mode, calcium flux fluorescence; series mostly up to 61.5 µM; note: nearly all actives have a fitted effect of over 40% in size
Method in brief: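 CHRM1-CHO calcium-flux assay, antagonist mode. Cells were seeded 18 h, dye-loaded 1 h at 37 C and given compound for 5 min at RT, then acetylcholine was added at 50nM. FDSS fluorescence was read 3 min; 15 concentrations, three runs.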

[14] = target: Muscarinic acetylcholine receptor M1 (Homo sapiens) (UniProt P11229); assay: Cholinergic receptor muscarinic 1 (CHRM1) small molecule agonists, cell-based qHTS assay (AID 1963589); conditions: CHRM1-CHO cells, agonist mode, calcium flux fluorescence; series mostly up to 76.8 µM; note: nearly all actives have a fitted effect of over 35% in size
Method in brief: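 Measures agonist-induced intracellular calcium rise. Stable human CHRM1 CHO line, 1 h dye load at 37 C, compounds from DMSO, kinetic fluorescence read.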

[15] = target: Beta-2 adrenergic receptor (Homo sapiens) (UniProt P07550); assay: Adrenergic beta2 receptor (ADRB2) small molecule antagonists, cell-based qHTS assay (AID 1963592); conditions: CHO-ADRB2 cells, isoproterenol-stimulated cAMP HTRF ratio, 0.5 h; series mostly up to 92.4 µM; note: nearly all actives have a fitted effect of over 50% in size
Method in brief: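 Cells (CHO, stable ADRB2 overexpression) incubated 18-20hr at 37C; compounds added from DMSO; agonist mix (1nM isoproterenol, 100uM IBMX, 25uM Ro-20-1724) added; 0.5hr RT; d2-cAMP and anti-cAMP-cryptate added; 1hr RT; 665/615 nm read.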

[16] = target: D(2) dopamine receptor (Homo sapiens) (UniProt P14416); assay: Dopamine D2 receptor (DRD2) small molecule agonists, cell-based qHTS assay (AID 1963594); conditions: HEK293-DRD2 cAMP HTRF, agonist mode, 30 min; series mostly up to 92.4 µM; note: nearly all actives have a fitted effect of over 35% in size
Method in brief: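 HEK293 cells stably expressing human DRD2, pre-treated with PDE inhibitor Ro20-1724 (0.1 mM final) and compound 10 min at room temperature, then stimulated with NKH477 (200nM […]) for 30 min. cAMP read by HTRF (665/620 nm).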

[17] = target: D(2) dopamine receptor (Homo sapiens) (UniProt P14416); assay: Dopamine D2 receptor (DRD2) small molecule antagonists, cell-based qHTS assay (AID 1963595; active = well fitted inhibition curve with a large enough effect in the signal ratio in the repeat runs, with a control signal flat; the % refers to the signal ratio; note: potency is the fitted concentration of half-maximal effect); conditions: HEK293-DRD2 cAMP HTRF antagonist mode; series mostly up to 92.4 µM
Method in brief: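 Cells were plated and grown for 24 h at 37 °C. Ro20-1724 (0.1 mM final) went in first, then compound for 10 min. NKH477 (200 nM) with quinpirole (12 nM) followed for 30 min at RT, then HTRF detection reagents for 1 h.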

[18] = cAMP Responsive Elements (CRE) small molecule antagonists, cell-based qHTS assay (AID 1963591; active = well fitted inhibition curve with a large enough effect in the signal ratio in the repeat runs, not every such curve was filed as active; the % refers to the signal ratio); conditions: CRE-bla HEK293T, beta-lactamase FRET ratio; series mostly up to 92.4 µM
Method in brief: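 HEK293T cells carrying a CRE-driven beta-lactamase reporter receive compound and NKH477 (0.25 uM final) for 3 h. Fluorescence from LiveBLAzer B/G FRET substrate is read after 2 h at room temperature.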

[19] = cAMP Responsive Elements (CRE) small molecule agonists, cell-based qHTS assay (AID 1963590); conditions: CRE-bla HEK293T, beta-lactamase FRET ratio, 3 h; series mostly up to 92.4 µM
Method in brief: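 A CRE-responsive beta-lactamase reporter in HEK 293T cells was used. Treatment ran 3 h at 37 C; detection used LiveBLAzer B/G FRET substrate for 2 h at room temperature.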

[20] = p53 small molecule agonists, cell-based qHTS assay (AID 1963582; active = well fitted activation curve with a large enough effect in the signal ratio in the repeat runs, not every such curve was filed as active; the % refers to the signal ratio); conditions: HCT-116 p53RE-bla reporter, beta-lactamase FRET ratio, 16 h; series mostly up to 66 µM
Method in brief: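 In this cell-based concentration-response screen, a p53 response element drives beta-lactamase; cells received DMSO-borne compounds after 5 h culture and were incubated a further 16 h before FRET substrate development.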

Measured: Potency

KiSS-1 receptor (Homo sapiens), sequence (Q969F8 whole entry, looked up): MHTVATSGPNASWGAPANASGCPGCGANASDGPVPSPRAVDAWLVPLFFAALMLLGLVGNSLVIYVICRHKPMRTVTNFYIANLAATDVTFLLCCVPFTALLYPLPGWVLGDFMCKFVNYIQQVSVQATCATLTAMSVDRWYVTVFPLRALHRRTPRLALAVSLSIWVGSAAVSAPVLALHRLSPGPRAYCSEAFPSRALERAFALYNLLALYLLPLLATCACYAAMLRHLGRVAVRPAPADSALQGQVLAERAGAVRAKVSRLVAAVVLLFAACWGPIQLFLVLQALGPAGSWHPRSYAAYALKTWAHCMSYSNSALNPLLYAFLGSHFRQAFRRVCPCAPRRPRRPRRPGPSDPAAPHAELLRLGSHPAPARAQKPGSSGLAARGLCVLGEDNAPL
5-hydroxytryptamine receptor 2A (Homo sapiens), sequence (P28223 whole entry, looked up): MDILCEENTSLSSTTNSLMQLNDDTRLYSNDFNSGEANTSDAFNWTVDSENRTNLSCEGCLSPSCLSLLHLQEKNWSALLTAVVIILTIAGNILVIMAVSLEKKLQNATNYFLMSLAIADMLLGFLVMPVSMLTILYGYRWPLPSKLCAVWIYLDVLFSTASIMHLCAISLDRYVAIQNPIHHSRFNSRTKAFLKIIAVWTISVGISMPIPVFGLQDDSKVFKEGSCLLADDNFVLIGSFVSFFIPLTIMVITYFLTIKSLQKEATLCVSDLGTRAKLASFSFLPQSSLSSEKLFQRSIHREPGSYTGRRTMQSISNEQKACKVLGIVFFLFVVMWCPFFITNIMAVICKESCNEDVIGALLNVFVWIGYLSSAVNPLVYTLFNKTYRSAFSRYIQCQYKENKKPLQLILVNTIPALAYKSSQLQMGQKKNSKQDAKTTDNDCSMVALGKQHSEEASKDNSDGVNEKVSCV
Muscarinic acetylcholine receptor M1 (Homo sapiens), sequence (P11229 whole entry, looked up): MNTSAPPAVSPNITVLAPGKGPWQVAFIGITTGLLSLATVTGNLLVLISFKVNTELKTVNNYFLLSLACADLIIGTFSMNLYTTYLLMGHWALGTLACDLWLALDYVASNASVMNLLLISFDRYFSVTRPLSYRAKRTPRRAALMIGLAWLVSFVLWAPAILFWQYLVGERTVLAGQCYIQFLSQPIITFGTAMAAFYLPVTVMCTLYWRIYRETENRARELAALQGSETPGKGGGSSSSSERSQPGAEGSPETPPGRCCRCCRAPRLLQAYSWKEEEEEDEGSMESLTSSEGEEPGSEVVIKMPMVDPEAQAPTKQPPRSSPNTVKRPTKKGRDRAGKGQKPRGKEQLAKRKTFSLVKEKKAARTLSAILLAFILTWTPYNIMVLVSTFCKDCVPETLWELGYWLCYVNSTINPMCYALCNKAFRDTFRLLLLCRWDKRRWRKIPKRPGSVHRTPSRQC
Beta-2 adrenergic receptor (Homo sapiens), sequence (P07550 whole entry, looked up): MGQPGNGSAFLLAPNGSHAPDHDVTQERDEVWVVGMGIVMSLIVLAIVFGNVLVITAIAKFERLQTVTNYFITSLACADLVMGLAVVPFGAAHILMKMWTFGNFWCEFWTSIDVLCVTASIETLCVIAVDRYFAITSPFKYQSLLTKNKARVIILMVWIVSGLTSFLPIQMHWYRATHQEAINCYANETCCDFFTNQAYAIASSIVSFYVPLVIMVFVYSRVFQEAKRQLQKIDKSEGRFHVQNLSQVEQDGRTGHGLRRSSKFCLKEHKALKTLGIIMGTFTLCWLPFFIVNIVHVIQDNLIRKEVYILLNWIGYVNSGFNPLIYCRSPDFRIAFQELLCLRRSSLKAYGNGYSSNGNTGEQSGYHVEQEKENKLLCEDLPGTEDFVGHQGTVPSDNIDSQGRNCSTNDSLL
Gonadotropin-releasing hormone receptor (Homo sapiens), sequence (P30968 whole entry, looked up): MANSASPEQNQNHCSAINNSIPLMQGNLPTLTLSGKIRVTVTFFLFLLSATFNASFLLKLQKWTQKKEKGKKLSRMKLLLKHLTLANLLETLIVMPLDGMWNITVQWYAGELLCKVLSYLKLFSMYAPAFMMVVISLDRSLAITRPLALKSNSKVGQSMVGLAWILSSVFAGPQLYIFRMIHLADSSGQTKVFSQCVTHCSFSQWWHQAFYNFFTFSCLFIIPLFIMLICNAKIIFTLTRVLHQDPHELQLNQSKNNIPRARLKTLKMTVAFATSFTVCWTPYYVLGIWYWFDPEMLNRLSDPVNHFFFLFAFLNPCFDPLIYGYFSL
D(2) dopamine receptor (Homo sapiens), sequence (P14416 whole entry, looked up): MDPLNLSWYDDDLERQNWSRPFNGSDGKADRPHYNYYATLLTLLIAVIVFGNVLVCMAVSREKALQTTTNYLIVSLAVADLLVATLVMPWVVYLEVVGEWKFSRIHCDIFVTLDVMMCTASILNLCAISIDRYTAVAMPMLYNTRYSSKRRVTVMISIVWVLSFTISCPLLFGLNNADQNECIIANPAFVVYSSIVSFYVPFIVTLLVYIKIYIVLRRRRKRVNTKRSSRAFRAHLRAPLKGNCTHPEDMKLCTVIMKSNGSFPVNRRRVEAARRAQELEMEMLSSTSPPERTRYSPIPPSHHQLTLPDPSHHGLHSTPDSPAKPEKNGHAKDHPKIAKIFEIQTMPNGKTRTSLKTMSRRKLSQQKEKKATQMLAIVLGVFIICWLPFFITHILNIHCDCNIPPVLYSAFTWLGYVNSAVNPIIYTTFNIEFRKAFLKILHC

Oc1c(Cl)c(Cl)c(Cl)c(Cl)c1Cl
23.2 µM (active) and inactive: [11]
active: [1] 30 µM
not listed: [18] | [19] | [20]
inactive: all other assays above

O=C(O)c1nn(Cc2ccc(Cl)cc2Cl)c2ccccc12
not listed: [18] | [19] | [20]
inactive: all other assays above

Cc1ccc2c(c1N)C(=O)c1ccccc1C2=O
active: [2] 60.4 µM and 1.93 µM
not listed: [11] | [19] | [20]
inactive: all other assays above

Cn1cc[n+](C)c1 (tested in a mixture with another compound)
not listed: [20]
inactive: all other assays above

CN(C)[C@@H]1C(=O)C(C(N)=O)=C(O)[C@@]2(O)C(=O)C3=C(O)c4c(O)cccc4[C@@](C)(O)[C@H]3C[C@@H]12
not listed: [12] | [20]
inactive: all other assays above

C/C(=N\NC(=O)Nc1cc(F)cc(F)c1)c1ncccc1C(=O)O
not listed: [10] | [17]
inactive: all other assays above

CCOCN(C(=O)CCl)c1c(C)cccc1CC
active: [2] 25.8 µM and 68.6 µM
not listed: [13] | [18] | [19] | [20]
inactive: all other assays above

COCCC#N
not listed: [14] | [15] | [20]
inactive: all other assays above

Nc1cc(Cl)cc(C(=O)O)c1Cl
not listed: [20]
inactive: all other assays above

NNC(=S)NN
active: [1] 6.28 µM and 30.6 µM | [2] 2.5 µM
not listed: [13] | [18] | [20]
inactive: all other assays above

C#CCOS(=O)OC1CCCCC1Oc1ccc(C(C)(C)C)cc1 (stereo not given)
68.7 µM (active) and inactive: [1]
active: [2] 19.4 µM and 19.3 µM
inactive and 54.5 µM (active): [17]
not listed: [18] | [19] | [20]
inactive: all other assays above

COc1ccc(C(CN(C)C)C2(O)CCCCC2)cc1 (stereo not given)
not listed: [11] | [12] | [13] | [14] | [15] | [20]
inactive: all other assays above

CCCCOCC1CO1 (stereo not given)
not listed: [20]
inactive: all other assays above
